Source: PubChem BioAssay (National Center for Advancing Translational Sciences (NCATS))
Only some compounds are listed: those with a hit (about 2.5% of all), similar ones and a draw of the others.
Cruzain noTriton = inhibitors of Trypanosoma cruzi cruzain without detergent | P25779 | purified cruzain, Z-FR-AMC fluorescence, no detergent | Potency, µM, without a hit: max response, negative = inhibition, actives largely listed as inhibitors | actives 2.3% (n = 200,000);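 also: plate controls were enzyme without inhibitor for no effect and buffer without enzyme for full effect; nearly all actives have a fitted effect of over 40% in size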
Target sequence (P25779 123-467 limits assumed): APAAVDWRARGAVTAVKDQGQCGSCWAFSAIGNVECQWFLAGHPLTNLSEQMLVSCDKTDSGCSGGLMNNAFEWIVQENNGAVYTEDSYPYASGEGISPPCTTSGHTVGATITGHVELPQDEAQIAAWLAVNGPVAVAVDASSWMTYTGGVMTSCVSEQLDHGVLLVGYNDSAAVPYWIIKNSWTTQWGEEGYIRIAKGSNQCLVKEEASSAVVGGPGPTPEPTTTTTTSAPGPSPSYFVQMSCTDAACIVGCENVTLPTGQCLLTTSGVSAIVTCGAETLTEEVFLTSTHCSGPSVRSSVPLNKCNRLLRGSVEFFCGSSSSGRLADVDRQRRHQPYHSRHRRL
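Purified cruzain at 1.5 nM, pre-incubated 15 min with compound at room temperature in 100 mM sodium acetate pH 5.5, 5 mM DTT, 0.00005% Triton X-100. Reaction started with 2 uM Z-FR-AMC; AMC fluorescence increase over 60 s gives rate.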
Cruzain Triton = inhibitors of Trypanosoma cruzi cruzain with detergent; P25779; purified cruzain, Z-FR-AMC fluorescence, 0.01% Triton; Potency, µM, inactives show max response, negative = inhibition, usual class: inhibitors; actives 0.43% (n = 200,000);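 also: plate controls were neutral wells for no effect and buffer without enzyme for full effect; nearly all actives have a fitted effect of over 40% in size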
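Purified cruzain (1.5 nM final) was preincubated with compounds for 15 min at room temperature in 100 mM sodium acetate pH 5.5, 5 mM DTT, 0.01% Triton X-100. Reaction started with 2 uM Z-FR-AMC; AMC fluorescence change over 60 s gave activity.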
Active calls of the source: *; u = inconclusive; ! = a repeat was not active. Calls follow the shape of the dose curve; as a rule, active = well fitted curve in the direction sought with a large enough effect; inconclusive = small, poorly fitted or top-dose-only effect, or another doubt; inactive = no such curve, though single readings can be large; an effect the other way counts as inactive or inconclusive. Potency is read from the fitted curve at half-maximal effect.

SMILES | Cruzain noTriton | Cruzain Triton
O=C(Nc1nc2ccc(S(=O)(=O)N3CCCC3)cc2s1)c1ccc(F)cc1 | -5% | 0%
Cc1ccc(CCNC(=O)c2ccc3c(c2)N(Cc2cccc(C)c2)C(=O)c2ccccc2S3(=O)=O)cc1 | u | 0%
Cc1ccccc1-c1cc(C(=O)Nc2nc3c(s2)CCCC3)c2ccccc2n1 | u | -5%
CCN(CC)c1ccc(/C=C(/C#N)c2nc3ccc(C)cc3[nH]2)c(OC(C)C)c1 | 25µM* | 2%
O=C(CN1C(=O)COc2ccc(S(=O)(=O)N3CCCC3)cc21)N1CCN(c2ccccc2)CC1 | 10% | -3%
Cc1ccc(C)c(N2CCN(C(=O)c3cnn(-c4ccccc4Cl)c3C3CCN(C(=O)OC(C)(C)C)CC3)CC2)c1 | 15% | -2%
CCc1cc(C(=O)N=Nc2c(O)[nH]c3ccc([N+](=O)[O-])cc23)c2ccccc2n1 | -27% | -14%
CCOC(=O)c1c(C)[nH]c(C)c1S(=O)(=O)N1CCCC(C(=O)Nc2ccc(OC)c(OC)c2)C1 (centres undefined) | -6% | -2%
CCOC(=O)c1c(-c2ccccc2)csc1NC(=O)c1cc(=O)c2ccc(C)cc2o1 | -3% | -2%
CCOc1ccc2nc(SCC(=O)N3c4ccccc4Sc4ccccc43)sc2c1 | u | 1%
COCCOC(=O)c1c(C)oc2c1cc(NS(=O)(=O)c1ccc(Cl)c(C)c1)c1ccccc12 | 1% | -4%
O=C(CSc1cn(CC(=O)N2CCOCC2)c2ccccc12)Nc1ccccc1F | 0% | -2%
COc1ccc(Br)cc1-c1noc(-c2ccccc2F)n1 | -11% | -4%
Cc1ccccc1C(=O)Nc1nc2nc(-c3ccccc3)cc(=O)n2[nH]1 | 0% | -1%
Cc1ccc2c(c1)sc1nc(=O)n(-c3ccc(Cl)c(Cl)c3)c(=O)n12 | 20µM*! | -2%
COCC(C)NC(=O)CSc1nc2ccccc2n1CCc1ccccc1 (centres undefined) | 10% | 0%
O=C1CSC(c2cn(-c3ccccc3)nc2-c2cc3ccccc3oc2=O)N1Cc1ccco1 (centres undefined) | u | 28µM*
COc1ccc(NC(=O)Cn2c(=O)n(CCCC(=O)NCc3ccccc3Cl)c(=O)c3ccccc32)c(OC)c1 | -10% | -3%
CCOC(=O)c1cccc(NC(=O)Cc2ccc(NC(=O)N3CCCCc4ccccc43)cc2)c1 | 0% | -5%
O=S(=O)(Nc1nc2ccc(S(=O)(=O)N3CCCC3)cc2s1)c1ccc(F)cc1 | 16µM* | -9%
COc1cccc(Nc2ncc3nc(CCc4ccccc4)c(=O)n(Cc4cccs4)c3n2)c1 | 4µM* | 3%
CCCC(CCC)C(=O)Nc1cc(-c2cn3cccnc3n2)ccc1OC | -7% | -1%
O=C(NC(=S)Nc1ccccc1N1CCOCC1)c1ccc(-c2cc(Cl)ccc2Cl)o1 | 10µM* | -3%
CN1CCc2nc3sc(C(=O)C45CC6CC(CC(C6)C4)C5)c(N)c3cc2C1 | 13µM* | u
CN(C)/C=C(\C=N\OCc1ccc(Cl)cc1Cl)C(=O)Nc1ccc(Cl)c(Cl)c1 | 20µM* | -6%
SMILES | Cruzain noTriton | Cruzain Triton
CC(=C/c1ccccc1)/C=N/Nc1nc(N2CCCCC2)nc(N2CCCCC2)n1 | -10% | -4%
COc1ccc(OC)c(Nc2nc(-c3sc(NC(=O)CC(C)C)nc3C)cs2)c1 | -29% | -1%
CCc1ccc2c(CN3CCc4ccccc43)cc(=O)oc2c1 | 32µM* | -4%
O=C1C2CCCN2c2ccc(S(=O)(=O)N3CCOCC3)cc2N1Cc1ccccc1F (centres undefined) | 7% | -3%
CC(=O)N[C@@H](CC(C)C)C(=O)O | -4% | -1%
Brc1cc2c(cc1C1Nc3ccccc3C3C=CCC31)OCO2 (centres undefined) | u | -3%
CC(OC(=O)CNC(=O)c1ccccc1F)C(=O)Nc1nc(-c2ccccc2)cs1 (centres undefined) | 7.9µM* | 7.9µM*
Cc1sc(NC(=O)Cc2ccc3c(c2)OCO3)nc1-c1ccc2c(c1)CCN2C(=O)c1ccc(F)cc1 | 6.3µM* | -4%
Cc1cccc(-n2ncc3c(Nc4ccc(Oc5ccc(Cl)cc5)cc4)ncnc32)c1 | 25µM* | 3%
CCn1c(CCCNC(=O)c2cccs2)nc2ccccc21 | 5% | 3%
Cc1cccc(-c2cc(C(=O)Nc3ccc4c(c3)OCCO4)c3ccccc3n2)c1 | 32µM* | 2%
CCCCOc1ccc(C(=O)N(Cc2ccc(N(C)C)cc2)Cc2ccco2)cc1 | -25% | -11%
CSCCC(NC=O)C(=O)NC(CC(C)C)C(=O)NC(Cc1ccccc1)C(=O)O (centres undefined) | 5% | 5%
CCCCn1c2ccc(F)cc2c2nnc(SCCN(CC)CC)nc21 | 20µM* | 16µM*
Cc1ccc(C)c2[nH]c(=O)c(CN(CCN3CCCC3)C(=O)Nc3cccc(Cl)c3)cc12 | 25µM* | -22%
O=C(Cn1nnc2c(sc3nc4c(c(-c5ccccc5)c32)CCC4)c1=O)c1ccccc1 | 25µM* | 1%
CCOc1ccc(NC(=O)CCc2nc3cccnc3n2Cc2ccc(OC)cc2)cc1 | -9% | 2%
COc1ccc(CCNC(=O)c2ccc3c(c2)N(Cc2ccccc2C)C(=O)c2ccccc2S3)cc1OC | -17% | 1%
COc1ccc(-n2c(=S)[nH]c3cc(C(=O)Nc4cccc(C)c4)ccc3c2=O)cc1 | 13µM* | 1%
